Consider 17 molecules from PubChem BioAssay (NCI).

What all share (experiment): NCI-60 one-dose screen, 48 h (100 = growth as untreated, 0 = no growth, -100 = all killed)
Assay [1] concerns BT-549 breast. The settings on record: 10 µM unless noted.
For assay [2], the system named is MDA-MB-435 melanoma. The settings on record: 10 µM unless noted.
Assay [3] relates to SW-620 colon. The settings on record: 10 µM unless noted.
For assay [4], the system named is MCF7 breast. To be noted: 10 µM.
For assay [5], the system named is HCT-116 colon. To be noted: 10 µM unless noted.
Assay [6] concerns HCC-2998 colon. The settings on record: 10 µM unless noted.
The subject of assay [7] is KM12 colon. The settings on record: 10 µM unless noted.

The panel holds about 83,000 compounds, 20% with a hit somewhere; the sample as a whole holds those more often.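 The test compound was applied at a single concentration to cells in 96-well plates for 48 hours, and percent growth was recorded.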 Values without a mark were called inactive. Calls of active or inactive are those of the source. How the source made its calls: active means growth percent below 10; inactive means the rest.

With `COc1cccc(C(=O)Cn2cc(/C=C(\C#N)S(=O)(=O)c3ccccc3)c3ccccc32)c1`, the growth in assay [1] was 103%; in assay [2], 113%; in assay [3], 95.5%; in assay [4] it was 94.5%; in assay [5] it was 83.9%; in assay [6], 91%. Further, the growth in assay [7] was 107%.

In the case of `CCOc1ccc(-c2nonc2NC(=O)c2cccc(C)c2)cc1OCC`, the growth in assay [1] is 66.8%; in assay [2], 51.7%; in assay [3] it was 61.8%; in assay [4], 60.3%; in assay [5], 47.2%; in assay [6], 81.8%. The growth in assay [7] is 62.6%.

For the molecule `COC(=O)C1(C)CCC[C@]2(C)[C@H]3C[C@H]4C(C(C)C)=C[C@]3(CC[C@@H]12)[C@H]1[C@@H]4[C@@H](OCC#CCN2CCOCC2)CC[C@@H]1OCC#CCN1CCOCC1` (some centres undefined), the growth is 97.7% in assay [1]; 92.5% in assay [2]; 94.7% in assay [3]; 77.3% in assay [4]; 81% in assay [5]; 97.4% in assay [6]. Further, the growth in assay [7] is 93.2%.

Take `CCOC(=O)c1cc2c(n1Cc1cc(OC)c(OC)c(OC)c1)-c1oncc1CCC2`: the growth in assay [1] was 31.9%; in assay [2], -53.9% (active); in assay [3], 21.5%; in assay [4], 7.45% (active); in assay [5] it was 8.98% (active); in assay [6], 17.2%. Also, the growth in assay [7] was 28.4%.

In the case of `COc1cc(C2C(C#N)=C(N)OC3=C2C(=O)c2ccccc2C3=O)cc(OC)c1OC` (centres undefined), the growth in assay [1] is 41.4%; in assay [2], -19.7% (active); in assay [3], 21.5%; in assay [4], 18.9%; in assay [5] it was 19.1%; in assay [6], 30.4%. Moreover, the growth in assay [7] is 13.1%.

Turning to `COc1cc(CNC(=O)c2ccsc2Nc2ccnc(C(F)(F)F)c2)ccc1O`, the growth in assay [1] is 103%; in assay [2], 101%; in assay [3] it was 100%; in assay [4] it was 113%; in assay [5], 101%; in assay [6] it was 109%. For the same molecule, the growth in assay [7] was 104%.

As to `O=C(c1nc2ccccc2[nH]1)C1[C@@H](c2cccc(O)c2)C2CC3CCCCC3N2[C@@]12C(=O)Nc1cc(Cl)ccc12` (some centres undefined), the growth in assay [1] was 62.5%; in assay [2], 29.3%; in assay [3] it was 39.3%; in assay [4] it was 18.9%; in assay [5], 31.5%; in assay [6], 33.8%. For the same molecule, the growth in assay [7] is 34.9%.

On to `Cc1cccc2c(=O)c3c(sc12)c(NCCCNCCO)nc1ccccc13`, for which the growth in assay [1] was 73%; in assay [2], 29.5%; in assay [3], -51.6% (active); in assay [4], -61% (active); in assay [5], -30.3% (active); in assay [6], 12.7%. Moreover, the growth in assay [7] was 33.6%.

As to `CCOc1cccc(/C=N\Nc2nc(=O)cc(C(=O)OC)s2)c1O`, the growth in assay [1] was 85.4%; in assay [2], 91.6%; in assay [3], 79.3%; in assay [4], 8.66% (active); in assay [5], 22%; in assay [6], 78%. For the same molecule, the growth in assay [7] is 75.3%.

For the molecule `CN1C(=O)N(C)C2(c3ccccc3)OC(=S)NC12c1ccccc1` (centres undefined), the growth in assay [1] was 94.1%; in assay [2] it was 103%; in assay [3] it was 111%; in assay [4], 91.8%; in assay [5] it was 94.8%; in assay [6], 106%. Further, in assay [7], the growth was 91.9%.

With `O=[N+]([O-])c1cc2c(ccc3occc32)o1`, the growth was 22% in assay [1]; -75.1% (active) in assay [2]; 27.6% in assay [3]; 9.95% (active) in assay [4]; 7.94% (active) in assay [5]; 10.9% in assay [6]. Besides, the growth in assay [7] was 28.6%.

In the case of `O=C(/C=C/c1ccc(C(F)(F)F)cc1)c1ccc(Nc2nc(NCCO)nc(N3CCOCC3)n2)cc1`, the growth in assay [1] was 61%; in assay [2], 22.1%; in assay [3] it was -6.72% (active); in assay [4], 3.91% (active); in assay [5] it was -28.3% (active); in assay [6] it was 63.9%. For the same molecule, the growth in assay [7] is -32.2% (active).

`COc1ccc(-c2nc(-c3ccccn3)c(-c3ccccn3)n2CC(C)C)cc1OC1CCCC1`: the growth in assay [1] is 38.5%; in assay [2], 26.9%; in assay [3] it was 21.9%; in assay [4] it was 10.8%; in assay [5] it was 14.7%; in assay [6] it was 24.4%. Also, in assay [7], the growth was 8.2% (active).

As for `CCCCCCC(O)(c1ccc(F)cc1)C(CN1CCOCC1)c1ccccc1` (centres undefined), the growth in assay [1] was 61.9%; in assay [2], 35.8%; in assay [3], 26.3%; in assay [4], 20.4%; in assay [5], 18.5%; in assay [6] it was 23.3%. Moreover, the growth in assay [7] is 29%.

As for `Cc1ccc2cc3c(N)c4c(C)ccc(C)c4nc3nc2c1`, the growth in assay [1] is 53.9%; in assay [2] it was -70.3% (active); in assay [3] it was 11.1%; in assay [4], 37.9%; in assay [5] it was 24.5%; in assay [6] it was 62%. Moreover, in assay [7], the growth was 69.6%.

Take `O=Cc1c(OCc2cnnn2CC(=O)Nc2ccc(Cl)cc2)ccc2ccccc12`: the growth was 90.4% in assay [1]; 104% in assay [2]; 99.2% in assay [3]; 81.5% in assay [4]; 104% in assay [5]; 111% in assay [6]. Besides, the growth in assay [7] is 101%.

For the molecule `COc1ccccc1C1=C(Br)C(=O)c2nc(C)ccc2C1=O`, the growth in assay [1] is 90.4%; in assay [2], 104%; in assay [3], 87.9%; in assay [4], 90.8%; in assay [5] it was 92.1%; in assay [6], 102%. The growth in assay [7] was 103%.
